Experimental data from the supplement of paper PMC12636033.
± gives the standard deviation of the averaged measurements. The full ranking holds about 33,000 sequences; the median of “E-score (rank enrichment, -0.5 to 0.5)” is about -0.0028, and the highest 2% start at about 0.23. What follows is part of a selection rich in the highest values, with near analogues and random picks from the rest.

Tested on: 2Sb-muMax20 (muMax20 with two 1,3-bis(methyl)benzene Cys staples, A13C/A17C and Q88C/A92C, C-terminal Lys)
Test: PBM 8-mer E-score (E-score (rank enrichment, -0.5 to 0.5)); higher = stronger preferential binding
Procedure: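 Protein binding microarray (universal PBM chip covering all 10-mers in fixed probe flanks) with chemically synthesized human Max(13-93) bHLH-LZ analogs (not full-length Max) bearing noncanonical residues (hArg, Tha, Aib, Nle at 65) and aromatic Cys staples. Read-out per 8-mer (and its reverse complement): E-score (rank-based enrichment, -0.5 to 0.5) and Z-score of median probe intensity.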

Row | Sequence | PBM 8-mer E-score
1 | TTATTAAA | 0.0933 ± 0.013
2 | AATAAAAT | 0.0858 ± 0.023
3 | GAACCTTA | 0.14 ± 0.038
4 | ATCAGCCG | -0.223 ± 0.0056
5 | ACGTGTTA | 0.269 ± 0.0048
6 | GGGGATCA | 0.0797 ± 0.027
7 | ATATGAAC | 0.111 ± 0.0082
8 | CACGAATA | 0.0625 ± 0.022
9 | GGTTTATA | 0.047 ± 0.079
10 | CATATGGA | 0.0953 ± 0.063
11 | ACAAATTA | 0.0394 ± 0.025
12 | AAACGTGG | 0.0929 ± 0.011
13 | AAATTATG | 0.168 ± 0.0019
14 | TAATGCGA | 0.018 ± 0.0008
15 | ATAGCGAA | 0.0983 ± 0.034
16 | ATAACACG | 0.137 ± 0.063
17 | ACGTGCAA | 0.252 ± 0.037
18 | AGGTAAAG | 0.2635 ± 0.0021
19 | ATCGCCAA | -0.0483 ± 0.083
20 | AACATGTT | 0.122 ± 0.0036
21 | GCAGAAAA | 0.0213 ± 0.046
22 | AGAAATAC | 0.0203 ± 0.03
23 | AGCCTATG | -0.168 ± 0.032
24 | GAATAGCA | 0.146 ± 0.046
25 | AGTGGGGC | 0.0302 ± 0.058
26 | ACACGTAT | 0.205 ± 0.022

Row | Sequence | PBM 8-mer E-score
27 | CATCCCAG | -0.121 ± 0.0081
28 | GCCGCCAC | -0.229 ± 0.042
29 | ACACCGGG | -0.119 ± 0.096
30 | CCCCCAAC | -0.195 ± 0.066
31 | AAAATGAC | 0.134 ± 0.0081
32 | CAGTAAGG | -0.0281 ± 0.052
33 | AATACGTG | 0.0524 ± 0.012
34 | ACGTGGGA | 0.203 ± 0.044
35 | CTACCCCC | -0.0941 ± 0.072
36 | CATGCATG | 0.349 ± 0.03
37 | CGCTCGAG | 0.136 ± 0.036
38 | CACTTAAG | 0.0265 ± 0.011
39 | GGGCCAGA | -0.122 ± 0.054
40 | CGCGTCGC | -0.0885 ± 0.02
41 | ATTTGGGC | 0.102 ± 0.069
42 | ATTCGGCA | -0.0961 ± 0.057
43 | ACCTTAAG | -0.0585 ± 0.037
44 | CCACCCAC | 0.239 ± 0.045
45 | GTTTTGCA | 0.0867 ± 0.05
46 | AGCAGTTC | 0.00143 ± 0.078
47 | ATACACAG | 0.0629 ± 0.073
48 | ATTAATTC | 0.105 ± 0.042
49 | TACAATAA | 0.331 ± 0.05
50 | ATAACATG | 0.192 ± 0.035
51 | ACTATATC | 0.271 ± 0.019
52 | ATTTGTTC | 0.15 ± 0.058

Row | Sequence | PBM 8-mer E-score
53 | CTGTTTTA | 0.24 ± 0.013
54 | ATCCCACC | 0.193 ± 0.054
55 | AAATACAC | 0.145 ± 0.033
56 | CAGCAGGC | -0.139 ± 0.04
57 | AACGATTG | -0.048 ± 0.0011
58 | GGTATACA | 0.105 ± 0.011
59 | CCCACTCG | -0.168 ± 0.084
60 | CCCAAATA | 0.24 ± 0.02
61 | ATTACTAC | 0.296 ± 0.011
62 | TAGTTCGA | 0.117 ± 0.065
63 | GGTTTAAC | -0.0252 ± 0.0077
64 | AGTAATTA | 0.202 ± 0.03
65 | TACATTAA | 0.25 ± 0.03
66 | AAGACGTC | 0.0152 ± 0.028
67 | CTAAAGCC | 0.0237 ± 0.016
68 | CTTCTCGC | 0.0717 ± 0.022
69 | CCTACACC | 0.00456 ± 0.037
70 | CCTATGAG | -0.157 ± 0.032
71 | CATATGGG | 0.252 ± 0.056
72 | AACATGCT | 0.0156 ± 0.11
73 | ATAGCAAG | 0.157 ± 0.0043
74 | CCTACGCG | 0.0631 ± 0.019
75 | CGAACATA | 0.233 ± 0.037
76 | CTATCCTC | -0.015 ± 0.015
77 | CTGTGGTC | -0.235 ± 0.017
78 | TGAATCAA | 0.0626 ± 0.026

Row | Sequence | PBM 8-mer E-score
79 | ACTACTGA | -0.123 ± 0.021
80 | CAACCGGG | -0.22 ± 0.053
81 | GGTATTTA | 0.118 ± 0.052
82 | CTAATTGA | 0.053 ± 0.057
83 | CCTTGTTC | -0.00956 ± 0.048
84 | CAGTATAC | 0.0863 ± 0.1
85 | CCGTAGAG | -0.0843 ± 0.033
86 | AATTAGCT | 0.164 ± 0.022
87 | AACAATTG | 0.143 ± 0.022
88 | CATACGTA | 0.3021 ± 0.0027
89 | AGTGATTA | 0.0652 ± 0.034
90 | AAAAAAAG | 0.126 ± 0.056
91 | CAAGTAAA | 0.114 ± 0.018
92 | CGGTACCC | -0.133 ± 0.015
93 | CGCATGCG | 0.279 ± 0.067
94 | ATTAAGTG | 0.122 ± 0.011
95 | CCTATCGA | 0.15 ± 0.023
96 | ACCTGCCC | -0.236 ± 0.049
97 | ATATCACA | 0.112 ± 0.039
98 | CATTGGGA | -0.021 ± 0.0046
99 | GGGTACAA | 0.0409 ± 0.026
100 | GAAAACGA | -0.0116 ± 0.016
101 | GGGACCGA | -0.24 ± 0.04
102 | CAAGCGCC | -0.226 ± 0.091
103 | AACGTGCA | 0.0984 ± 0.068
104 | CTATCTTC | 0.0336 ± 0.054

Row | Sequence | PBM 8-mer E-score
105 | GATTGTAC | 0.051 ± 0.031
106 | AGAGCCAT | -0.0498 ± 0.022
107 | ACTACACA | 0.266 ± 0.055
108 | CTTTACGA | -0.11 ± 0.061
109 | CCTCCCGA | -0.19 ± 0.041
110 | AACACGTC | 0.0373 ± 0.11
111 | AATAGCAC | 0.0775 ± 0.071
112 | CCACCCTC | 0.234 ± 0.036
113 | CGTTTAAC | 0.0567 ± 0.0093
114 | AGGCACAG | -0.103 ± 0.026
115 | AAGTGCCC | 0.0017 ± 0.086
116 | GCGTAAAC | 0.0507 ± 0.016
117 | CTATTTCA | 0.135 ± 0.01
118 | CTATGGTC | -0.0714 ± 0.011
119 | GCAATTGC | 0.031 ± 0.021
120 | GTTAGTTA | 0.108 ± 0.058
121 | ATGTGATG | 0.108 ± 0.053
122 | CAAGCATC | -0.0457 ± 0.013
123 | ACATTATA | 0.222 ± 0.013
124 | TTGTACAA | 0.29 ± 0.033
125 | TACATACA | 0.235 ± 0.031
126 | CATGCCCG | 0.114 ± 0.033
127 | TCATACAA | 0.235 ± 0.035
128 | CGCATGCA | 0.171 ± 0.028
129 | AGCCCACA | 0.2403 ± 0.0014
130 | ATTTTAGA | 0.0196 ± 0.021

Row | Sequence | PBM 8-mer E-score
131 | ATGCCATC | 0.134 ± 0.0047
132 | CCGATCGG | -0.289 ± 0.039
133 | ATTGTCTA | 0.277 ± 0.0069
134 | CGTGTGAA | -0.155 ± 0.051
135 | GGCGGGAA | 0.0557 ± 0.014
136 | ACGTGGTG | 0.316 ± 0.034
137 | AAGGGGTG | 0.117 ± 0.065
138 | TCCCCGAA | 0.0276 ± 0.02
139 | ATACACAT | 0.244 ± 0.02
140 | ACAGTACC | -0.0999 ± 0.06
141 | GACAGAAA | 0.111 ± 0.013
142 | AAGGCTAC | -0.168 ± 0.021
143 | ACCGCCCC | 0.171 ± 0.074
144 | CGTGGAAG | 0.0947 ± 0.13
145 | GTATACAC | 0.0536 ± 0.025
146 | ACATACAT | 0.273 ± 0.025
147 | CATGCAAC | 0.247 ± 0.027
148 | CAATTGCA | 0.241 ± 0.03
149 | AATCCCCT | 0.2795 ± 0.0021
150 | GGCTCCGA | -0.22 ± 0.014
151 | GCTACATA | -0.0387 ± 0.017
152 | ATAACGTA | 0.16 ± 0.052
153 | CCTCTGGC | -0.104 ± 0.017
154 | CAGAAAAA | -0.0726 ± 0.05
155 | AATAGCAT | 0.262 ± 0.023
156 | ACTAGTAA | 0.231 ± 0.036

Row | Sequence | PBM 8-mer E-score
157 | CAACCGCG | 0.0452 ± 0.028
158 | AATATGAG | -0.034 ± 0.019
159 | CCGACAGG | -0.121 ± 0.008
160 | CTGGTCCC | -0.186 ± 0.015
161 | ACGAAGAT | 0.0215 ± 0.059
162 | CAGAGAGA | -0.0625 ± 0.011
163 | CTCCTTAA | -0.0933 ± 0.1
164 | TCCTGCGA | -0.0443 ± 0.016
165 | ATCTTAAT | 0.232 ± 0.042
166 | ACTCCCCT | 0.266 ± 0.028
167 | GCGGAAGA | -0.0695 ± 0.055
168 | ACGTGGAC | 0.15 ± 0.054
169 | CATGTACG | 0.311 ± 0.024
170 | CAAAATTA | 0.108 ± 0.0041
171 | CGGCCCAA | -0.0811 ± 0.15
172 | ACGTGCAT | 0.199 ± 0.0073
173 | AATACAAT | 0.105 ± 0.028
174 | ACACCCCA | 0.224 ± 0.036
175 | ATATTTTA | 0.238 ± 0.0056
176 | CCGTGTTA | 0.0249 ± 0.014
